Source: PubChem BioAssay AID1159580 (chemical genetic matrix, 2015)
About 2,000 (36%) of roughly 5,500 compounds were called active. Not shown: some 18% with an inconclusive outcome. This is one part of the list. Values without a mark were called inactive. Rule as the data show it: active = normalized growth mostly below about 0.91 (no sharp cut-off); inconclusive = no clear call, values can overlap the other calls; inactive = mostly above about 0.92.

Test: chemical genetic growth profiling, strain panel (AID 1159580);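 also: tested at 20 µM; growth read once vehicle control cultures reached saturation at 30 °C; 1 = growth at the plate median or of vehicle wells; lower values mean less growth of the strain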
Conditions: S. cerevisiae deletion strains, growth OD
[1] = locus YAL013W, strain DEP1, stronger effect = lower value
[2] = locus YAL040C, strain CLN3, stronger effect = lower value
[3] = locus YCL061C, strain MRC1 (second series), stronger effect = lower value
[4] = locus YDR363W, strain ESC2, stronger effect = lower value
[5] = locus YER002W, strain NOP16, stronger effect = lower value
[6] = locus YJR075W, strain HOC1, stronger effect = lower value
[7] = locus YMR307W, strain GAS1, stronger effect = lower value
[8] = locus YNL128W, strain TEP1, stronger effect = lower value
[9] = locus YNL175C, strain NOP13, stronger effect = lower value
[10] = locus YNL197C, strain WHI3, stronger effect = lower value
[11] = locus YNL224C, strain SQS1, stronger effect = lower value
[12] = locus YOR083W, strain WHI5 (second series), stronger effect = lower value
[13] = locus YPL055C, strain LGE1, stronger effect = lower value
[14] = locus YGR078C, strain PAC10, stronger effect = lower value

With `C[C@]12CCC3C(CC[C@H]4C[C@H](O)CC[C@]34C)C1CC[C@@H]2C(=O)CO` (stereo partly specified) the normalized growth [1] was 1.02, the normalized growth [2] was 1.08 and the normalized growth [3] was 1.01. The normalized growth (locus YDR150W, strain NUM1, stronger effect = lower value) was 1.03, the normalized growth [4] was 1.02 and the normalized growth [5] was 1.02. The normalized growth [6] was 1.06, the normalized growth [7] was 0.939 and the normalized growth [8] was 1.02. It also gave a normalized growth [9] of 1.04, a normalized growth [10] of 1.02 and a normalized growth [11] of 0.995. It also gave a normalized growth [12] of 1.01, a normalized growth [13] of 1.03 and a normalized growth (locus YPL241C, strain CIN2, stronger effect = lower value) of 1.03.

For `C[C@]12CCC3C(CC[C@H]4C[C@H](O)CC[C@]34C)C1CC[C@@H]2O` (stereo partly specified), the normalized growth (locus YBR021W, strain FUR4, stronger effect = lower value) was 0.803 (active), the normalized growth (locus YBR229C, strain ROT2, stronger effect = lower value) was 1.01 and the normalized growth (locus YCL029C, strain bik1, stronger effect = lower value) was 0.948. It also gave a normalized growth (locus YDL035C, strain GPR1, stronger effect = lower value) of 0.883, a normalized growth (locus YDL074C, strain BRE1, stronger effect = lower value) of 0.929 and a normalized growth (locus YDL101C, strain DUN1, stronger effect = lower value) of 0.938. The normalized growth (locus YDL185W, strain tfp1, stronger effect = lower value) was 0.978, the normalized growth (locus YDL192W, strain arf1, stronger effect = lower value) was 0.965 and the normalized growth (locus YDR101C, strain arx1, stronger effect = lower value) was 0.991. For the same compound, the normalized growth (locus YDR162C, strain NBP2, stronger effect = lower value) was 0.628 (active), the normalized growth (locus YDR318W, strain mcm21, stronger effect = lower value) was 0.948 and the normalized growth (locus YDR388W, stronger effect = lower value) was 0.994. The normalized growth (locus YDR502C, strain sam2, stronger effect = lower value) was 0.899 (active), the normalized growth (locus YER110C, stronger effect = lower value) was 1.01 and the normalized growth (locus YER155C, strain BEM2, stronger effect = lower value) was 1.01. For the same compound, the normalized growth (locus YER167W, strain BCK2, stronger effect = lower value) was 1.02, the normalized growth (locus YGL078C, strain dbp3, stronger effect = lower value) was 0.844 (active) and the normalized growth (locus YGL086W, strain mad1, stronger effect = lower value) was 0.951. For the same compound, the normalized growth (locus YGL248W, strain PDE1, stronger effect = lower value) was 0.882 (active), the normalized growth [14] was 0.908 and the normalized growth (locus YGR135W, strain pre9, stronger effect = lower value) was 0.858 (active). The normalized growth (locus YGR252W, strain gcn5, stronger effect = lower value) was 0.756 (active), the normalized growth (locus YHR079C, strain IRE1 (second series), stronger effect = lower value) was 1.01 and the normalized growth (locus YHR094C, strain hxt1, stronger effect = lower value) was 1. The normalized growth (locus YHR129C, strain ARP1, stronger effect = lower value) was 0.968, the normalized growth (locus YHR200W, strain rpn10, stronger effect = lower value) was 0.987 and the normalized growth (locus YIL066C, strain RNR3, stronger effect = lower value) was 1. For the same compound, the normalized growth (locus YIL073C, strain SPO22, stronger effect = lower value) was 0.875, the normalized growth (locus YIL125W, strain kgd1, stronger effect = lower value) was 0.993 and the normalized growth (locus YIR030C, strain dcg1, stronger effect = lower value) was 0.991. The normalized growth (locus YJL095W, strain BCK1, stronger effect = lower value) was 0.721 (active), the normalized growth (locus YJL134W, strain LCB3, stronger effect = lower value) was 1.01 and the normalized growth (locus YJL168C, strain set2, stronger effect = lower value) was 1. The normalized growth (locus YJL187C, strain SWE1 (second series), stronger effect = lower value) was 0.882, the normalized growth [6] was 0.981 and the normalized growth (locus YKL009W, strain mrt4, stronger effect = lower value) was 0.813 (active). It also gave a normalized growth (locus YKL068W, stronger effect = lower value) of 0.988, a normalized growth (locus YKL085W, strain MDH1 (second series), stronger effect = lower value) of 1.01 and a normalized growth (locus YKL085W, strain MDH1, stronger effect = lower value) of 1.01. The normalized growth (locus YKL190W, strain CNB1, stronger effect = lower value) was 1.02, the normalized growth (locus YKR001C, strain vps1, stronger effect = lower value) was 0.83 (active) and the normalized growth (locus YLR039C, strain RIC1, stronger effect = lower value) was 0.538 (active). For the same compound, the normalized growth (locus YLR058C, strain SHM2, stronger effect = lower value) was 0.944, the normalized growth (locus YLR102C, strain apc9, stronger effect = lower value) was 1 and the normalized growth (locus YLR262C, strain YPT6, stronger effect = lower value) was 0.421 (active). The normalized growth (locus YLR268W, strain sec22, stronger effect = lower value) was 0.974, the normalized growth (locus YLR330W, strain CHS5, stronger effect = lower value) was 0.891 (active) and the normalized growth (locus YLR342W, strain FKS1 (second series), stronger effect = lower value) was 0.814. The normalized growth (locus YLR371W, strain rom2, stronger effect = lower value) was 1.05, the normalized growth (locus YLR418C, strain cdc73, stronger effect = lower value) was 0.894 and the normalized growth (locus YML016C, strain PPZ1, stronger effect = lower value) was 0.989. It also gave a normalized growth (locus YML032C, strain rad52, stronger effect = lower value) of 0.924, a normalized growth (locus YML124C, strain tub3, stronger effect = lower value) of 1.01 and a normalized growth (locus YMR078C, strain ctf18, stronger effect = lower value) of 0.988. The normalized growth (locus YMR223W, strain ubp8, stronger effect = lower value) was 0.936, the normalized growth [7] was 0.798 and the normalized growth (locus YNL067W, strain RPL9B, stronger effect = lower value) was 0.876. The normalized growth (locus YNL233W, strain BNI4, stronger effect = lower value) was 0.904, the normalized growth (locus YNL250W, strain rad50, stronger effect = lower value) was 0.912 and the normalized growth (locus YNL271C, strain bni1, stronger effect = lower value) was 0.942. The normalized growth (locus YNL298W, strain CLA4, stronger effect = lower value) was 0.893 (active), the normalized growth (locus YNL307C, strain MCK1, stronger effect = lower value) was 0.885 (active) and the normalized growth (locus YNR052C, strain pop2, stronger effect = lower value) was 0.884 (active). It also gave a normalized growth (locus YOL006C, strain TOP1, stronger effect = lower value) of 0.926, a normalized growth (locus YOL012C, strain htz1) of 1.56 and a normalized growth (locus YOL147C, strain pex11, stronger effect = lower value) of 1.01. The normalized growth (locus YOR061W, strain CKA2, stronger effect = lower value) was 0.985, the normalized growth (locus YOR069W, strain VPS5, stronger effect = lower value) was 0.957 and the normalized growth (locus YOR136W, strain idh2, stronger effect = lower value) was 0.984. For the same compound, the normalized growth (locus YOR144C, strain elg1, stronger effect = lower value) was 0.994, the normalized growth (locus YOR184W, strain ser1, stronger effect = lower value) was 0.82 (active) and the normalized growth (locus YOR316C, strain cot1, stronger effect = lower value) was 0.992. The normalized growth (locus YPR119W, strain clb2, stronger effect = lower value) was 0.992, the normalized growth (locus YPR141C, strain kar3, stronger effect = lower value) was 1.02 and the normalized growth (locus YPR163C, strain tif3, stronger effect = lower value) was 0.844 (active). It also gave a normalized growth (locus YPR167C, strain met16, stronger effect = lower value) of 0.956 and a normalized growth (strain wtn01, stronger effect = lower value) of 0.961.

For `CC(=O)[C@H]1CCC2C3CC[C@H]4C[C@H](O)CC[C@]4(C)C3CC[C@@]21C` (stereo partly specified), the normalized growth [1] was 1.01, the normalized growth [2] was 0.979 and the normalized growth [3] was 1. The normalized growth [4] was 1.04, the normalized growth [5] was 1 and the normalized growth [14] was 1.01. The normalized growth [7] was 0.935, the normalized growth [8] was 1.01 and the normalized growth (locus YNL153C, strain GIM3, stronger effect = lower value) was 0.944. The normalized growth [9] was 0.993, the normalized growth [10] was 1.01 and the normalized growth [11] was 1. For the same compound, the normalized growth [12] was 1 and the normalized growth [13] was 0.98.
